From PubChem BioAssay (Tox21)
Inconclusive results are not listed. Activity calls are given as the source filed them. Unless noted, calls come from the whole dose curve; as a rule, active = well fitted curve in the direction sought with a large enough effect in the repeat runs; inconclusive = weak or mixed curves; inactive = no such curve, though single readings can be large; an effect the other way counts as inactive or inconclusive.

How the values were obtained:
[1] = qHTS assay for small molecule agonists of the p53 signaling pathway (AID 651631; calls by dose curve; note: nearly all actives have a fitted effect of over 15% in size)
Procedure, shortened: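 HCT-116 p53RE-bla reporter line, 16 h compound treatment at 37 °C, then fluorescence after 2 h with B/G FRET substrate.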

[2] = qHTS assay for small molecules that induce genotoxicity in human embryonic kidney cells expressing luciferase-tagged ATAD5 (AID 651632); note: nearly all actives have a fitted effect of over 15% in size
Procedure, shortened: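 HEK293T cells carrying luciferase-tagged ATAD5 were given compound or DMSO vehicle and incubated 16 hr at 37C, 5% CO2. Luciferase activity was read after 30 min at room temperature with Amplite; a rise signals genotoxic stress.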

[3] = qHTS assay for small molecule agonists of the p53 signaling pathway - cell viability (AID 651633; calls by dose curve;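 note: p53RE-bla HCT reporter cells with a stable beta-lactamase p53 reporter; series mostly up to about 83 µM; nearly all actives have a fitted effect of over 30% in size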)
Procedure, shortened: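 p53RE-bla cells were treated with compound for 16 hours at 37 C. Cytotoxicity was then measured as CellTiter-Glo luminescence after 30 min at room temperature.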

[4] = qHTS assay for small molecules that induce genotoxicity in human embryonic kidney cells expressing luciferase-tagged ATAD5 - cell viability (AID 651634; calls by dose curve; note: nearly all actives have a fitted effect of over 25% in size)
Procedure, shortened: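 HEK293T cells carrying luciferase-tagged ATAD5, 2,000 cells/well, exposed to compound for 15.5 hr at 37C. Viability read as live-cell protease activity by CellTiter-Fluor fluorescence after 30 min at 37C.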

[5] = qHTS assay for small molecule disruptors of the mitochondrial membrane potential - cell viability (AID 720634; calls by dose curve;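 note: human HepG2 liver cancer cells; series mostly up to about 83 µM; nearly all actives have a fitted effect of over 20% in size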)
Procedure, shortened: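 HepG2 cells, 2,000 per well, attached overnight, then treated 1 hr at 37 C, 5% CO2. Viability read as ATP by CellTiter-Glo luminescence after 30 min at room temperature. Read in the same wells as the m-MPI membrane-potential dye assay.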

[6] = qHTS assay to test for compound auto fluorescence at 590 nm (red) in HepG2 cells (AID 720674)
Procedure, shortened: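 Seeding: 2,000 HepG2 cells/well, MEM/10% FBS, overnight 37 C. Dosing: compound vs DMSO. Incubation: 1 hr, 37 C, 5% CO2. Read: fluorescence 540 ex/590 em, Rose Bengal sodium as red reference.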

[7] = qHTS assay to test for compound auto fluorescence at 535 nm (green) in HepG2 cells (AID 720675)
[8] = qHTS assay to test for compound auto fluorescence at 460 nm (blue) in HEK293 cells (AID 720678)
Procedure, shortened: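 HEK293, 2,000 cells/well, 10% dialyzed FBS; attach 4-5 hr 37C; pin compound or DMSO; o/n 37C/5% CO2; fluorescence 405/460 nm; triamterene-equivalent units.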

[9] = qHTS assay to test for compound auto fluorescence at 590 nm (red) in HEK293 cells (AID 720679)
Procedure, shortened: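 Intensity at 540nm excitation and 590nm emission is reported as Rose Bengal sodium-equivalent autofluorescence. Measurements followed overnight exposure (37C, 5% CO2) of HEK293 cells, 2,000 per well, to 23 nL compound.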

[10] = qHTS assay to test for compound auto fluorescence at 535 nm (green) in HEK293 cells (AID 720680)
[11] = qHTS assay to test for compound auto fluorescence at 460 nm (blue) in HEK293 cell free culture (AID 720681)
Procedure, shortened: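 Compounds were added to cell-free DMEM with 10% FBS and fluorescence read directly. The blue channel used 405 nm excitation and 460 nm emission, with triamterene as the reference fluorophore.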

[12] = qHTS assay to test for compound auto fluorescence at 535 nm (green) in HEK293 cell free culture (AID 720682)
Procedure, shortened: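 Steps: dispense DMEM/10% FBS into empty wells; pin in compound or DMSO; measure fluorescence at 485/535 nm. Values are fluorescein equivalents.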

[13] = qHTS assay to test for compound auto fluorescence at 590 nm (red) in HEK293 cell free culture (AID 720683)
Procedure, shortened: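 Cell-free wells of DMEM with 10% FBS received compound, and intrinsic fluorescence was read at excitation/emission 540/590 nm. Values expressed as equivalence to Rose Bengal sodium.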

[14] = qHTS assay to test for compound auto fluorescence at 590 nm (red) in HepG2 cell free culture (AID 720684)
Procedure, shortened: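 Compound was pinned into wells holding MEM with 10% FBS and no cells, and red fluorescence was read at Ex/Em 540/590 nm. Signal is expressed as auto fluorescence equivalency relative to Rose Bengal sodium.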

[15] = qHTS assay to test for compound auto fluorescence at 535 nm (green) in HepG2 cell free culture (AID 720686)
[16] = biological target: Glucocorticoid receptor (Homo sapiens) (UniProt P04150); assay: qHTS assay to identify small molecule agonists of the glucocorticoid receptor (GR) signaling pathway (AID 720691; active = well fitted activation curve with a large enough effect in the signal ratio in the repeat runs, not every such curve was filed as active; the % refers to the signal ratio)
Sequence of Glucocorticoid receptor (Homo sapiens) (P04150 whole entry, looked up): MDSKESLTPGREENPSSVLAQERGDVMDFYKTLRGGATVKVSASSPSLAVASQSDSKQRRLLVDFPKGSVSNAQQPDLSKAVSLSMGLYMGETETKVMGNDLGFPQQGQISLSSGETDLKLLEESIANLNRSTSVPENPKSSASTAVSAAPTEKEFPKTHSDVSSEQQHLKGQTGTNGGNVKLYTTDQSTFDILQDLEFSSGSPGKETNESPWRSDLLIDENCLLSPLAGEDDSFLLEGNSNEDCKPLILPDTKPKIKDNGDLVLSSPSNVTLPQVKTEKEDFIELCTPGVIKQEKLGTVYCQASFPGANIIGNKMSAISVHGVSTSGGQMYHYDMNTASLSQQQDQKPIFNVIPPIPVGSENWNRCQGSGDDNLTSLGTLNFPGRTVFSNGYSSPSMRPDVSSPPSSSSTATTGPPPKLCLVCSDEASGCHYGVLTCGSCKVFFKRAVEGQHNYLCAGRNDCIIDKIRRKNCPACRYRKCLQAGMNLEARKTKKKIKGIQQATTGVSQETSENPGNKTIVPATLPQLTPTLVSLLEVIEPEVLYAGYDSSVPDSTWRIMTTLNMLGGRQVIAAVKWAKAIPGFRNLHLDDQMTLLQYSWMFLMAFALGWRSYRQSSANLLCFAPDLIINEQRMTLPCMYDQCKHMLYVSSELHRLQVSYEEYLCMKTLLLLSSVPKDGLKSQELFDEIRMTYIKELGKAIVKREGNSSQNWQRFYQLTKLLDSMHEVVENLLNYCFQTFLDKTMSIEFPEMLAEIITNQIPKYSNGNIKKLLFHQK
Procedure, shortened: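 GR-bla HeLa cells carrying a GRE-driven beta-lactamase reporter, exposed to compounds for 18 h at 37 C. Reporter activation read as fluorescence after 2 h with LiveBLAzer B/G FRET substrate at room temperature.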

[17] = qHTS assay to test for compound auto fluorescence at 460 nm (blue) in HepG2 cells (AID 720687)
Procedure, shortened: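 HepG2 cells in MEM with 10% FBS, attached overnight at 37 C, were exposed to compound or DMSO for 1 hr at 37 C, 5% CO2. Blue fluorescence was read at 405/460 nm, with triamterene as reference fluorophore.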

[18] = qHTS assay for small molecule disruptors of the mitochondrial membrane potential (AID 720635)
Procedure, shortened: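 HepG2 cells exposed to compound 1 hr at 37C, then Mito-MPS dye 30 min. Ratio read of aggregate (540/590 nm) versus monomer (490/535 nm) fluorescence.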

[19] = qHTS assay to test for compound auto fluorescence at 460 nm (blue) in HepG2 cell free culture (AID 720685)
Procedure, shortened: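 Compound (23 nL) or DMSO pinned into cell-free MEM with 10% FBS; blue fluorescence read at 405/460 nm excitation/emission, expressed as auto-fluorescence equivalency to triamterene.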

[20] = biological target: Glucocorticoid receptor (Homo sapiens) (UniProt P04150); assay: qHTS assay to identify small molecule antagonists of the glucocorticoid receptor (GR) signaling pathway (AID 720692; active = well fitted inhibition curve with a large enough effect in the signal ratio in the repeat runs, not every such curve was filed as active; the % refers to the signal ratio)
Procedure, shortened: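 GR-bla HeLa cells carrying a GRE-driven beta-lactamase reporter received compound after 4 h plating, then dexamethasone (5 nM final). After 18 h at 37C, the FRET substrate was loaded for 2 h at room temperature and fluorescence read.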
% is set by controls: 0 for no effect and ±100 for the full control effect.

CCN(CC)CCNC(=O)COc1ccc(Cl)cc1
inactive: Potency [1] | Potency [2] | Potency [3] | Potency [4] | Potency [5] | outcome [6] | outcome [7] | outcome [8] | outcome [9] | outcome [10] | outcome [11] | outcome [12] | outcome [13] | outcome [14] | outcome [15] | Potency [16]

C[C@]12C(=O)OC(=O)[C@H]1[C@H]1C=C[C@@H]2C1
inactive: Potency [1] | Potency [2] | Potency [3] | Potency [4] | Potency [5] | outcome [6] | outcome [7] | outcome [8] | outcome [9] | outcome [10] | outcome [11] | outcome [13] | outcome [14] | outcome [15] | outcome [17] | Potency [16]

COc1ccccc1N1CCN(CCCNc2cc(=O)n(C)c(=O)n2C)CC1
inactive: Potency [1] | Potency [2] | Potency [3] | Potency [4] | Potency [5] | Potency [18] | outcome [6] | outcome [7] | outcome [8] | outcome [9] | outcome [11] | outcome [13] | outcome [19] | outcome [15] | outcome [17]

OCCN(CCO)c1ccccc1
inactive: Potency [1] | Potency [2] | Potency [3] | Potency [4] | Potency [5] | outcome [6] | outcome [7] | outcome [8] | outcome [9] | outcome [10] | outcome [11] | outcome [13] | outcome [14] | outcome [19] | outcome [15] | outcome [17] | Potency [16] | Potency [20]

CCOC(=O)NCCC[Si](OCC)(OCC)OCC
inactive: Potency [1] | Potency [2] | Potency [3] | Potency [4] | Potency [5] | outcome [6] | outcome [7] | outcome [8] | outcome [9] | outcome [10] | outcome [11] | outcome [12] | outcome [14] | outcome [19] | outcome [15] | outcome [17] | Potency [16]

OCC(CBr)(CBr)CBr
inactive: Potency [1] | Potency [2] | Potency [3] | Potency [4] | Potency [5] | outcome [6] | outcome [7] | outcome [8] | outcome [9] | outcome [10] | outcome [11] | outcome [12] | outcome [13] | outcome [14] | outcome [19] | outcome [15] | outcome [17] | Potency [16] | Potency [20]

CC(CNC1CCCCC1)OC(=O)c1ccccc1 (stereo not drawn)
inactive: Potency [1] | Potency [2] | Potency [3] | Potency [4] | Potency [5] | fluorescence, relative to Rose Bengal [6] -0.352% [at 18.6 µM] | fluorescence, % of fluorescein control [7] 0.0399% [at 18.6 µM] | fluorescence, % of triamterene [8] 0.0231% [at 18.6 µM] | fluorescence, % of fluorescent control [9] 0.178% [at 18.6 µM] | fluorescence, % of fluorescein [10] 0.0598% [at 18.6 µM] | fluorescence, % of fluorescent control [11] 0.0629% [at 18.6 µM] | fluorescence, % of fluorescent control [13] -0.008% [at 18.6 µM] | fluorescence, % of Rose Bengal [14] 0.136% [at 18.6 µM] | fluorescence, % of fluorescent control [19] -0.0346% [at 18.6 µM] | fluorescence, % of fluorescein control [15] -0.0274% [at 18.6 µM] | fluorescence, % of fluorescent control [17] -0.124% [at 18.6 µM] | Potency [16]
